Compound activity: PubChem, National Center for Advancing Translational Sciences (NCATS)
Pf Dd2 growth = inhibitors of Plasmodium falciparum Dd2 growth; P. falciparum Dd2 growth, SYBR Green, 72 h; Potency, µM (titrated, usually from 28.9 µM), inactives show at the highest dose activity, negative = inhibition, most hits filed as inhibitors; 120,000 compounds, 4.3% hits; active = well fitted inhibition curve with a large enough effect;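 note: plate controls were DMSO vehicle for no effect and reference drug for full effect; nearly all actives have a fitted effect of over 65% in size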
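Infected erythrocytes (Dd2, 0.3% parasitemia, 2.5% hematocrit final) are added to compound in RPMI-1640/Albumax II medium, grown 72 h at 37C in low oxygen, then lysed with saponin/Triton-X containing SYBR Green and read by fluorescence.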
The depositor's hits bear a star; [ ] = dose if it differs, or a comment. Many of the other results were omitted from the sample, so hits are more common in it than they were. Potency is the fitted concentration of half-maximal effect.

`O=C(O)c1ccc(-c2ncc3cnc(-c4ccccc4)cn23)cc1` gave Pf Dd2 growth inactive.
Screening O=S(=O)(c1ccccc1)c1nc(-c2cccs2)oc1SCc1ccc(F)cc1 returned Pf Dd2 growth 3.1%.
For COCCOC1CCOC2(CCN(C(=O)Cc3ccsc3)CC2)C1 (stereo unspecified) the results were Pf Dd2 growth inactive.
For COc1ccccc1CN1CCc2nc(C(=O)Nc3ccccc3)oc2CC1 the results were Pf Dd2 growth 11.2µM*.
For Cc1cc(C)c([S+](=O)([O-])c2nnn3c2nc(N2CCC(F)CC2)c2ccccc23)c(C)c1 the results were Pf Dd2 growth 11.2µM*.
`Cc1ncoc1C(=O)N1CC(F)(F)C[C@H]1c1nc(C2CC2)no1` gave Pf Dd2 growth -3.8%.
Screening O=C(c1ccoc1)N1CC[C@@H]2[C@@H](CCC(=O)N2CCc2cnc[nH]2)C1 returned Pf Dd2 growth -10.1%.
For CC(C)(C)C(=O)N1CC[C@@H](CC(=O)O)[C@@H](CCN2CCN(c3ccccc3)CC2)C1 the results were Pf Dd2 growth 16.6%[44.1 µM].
Cn1nc(C(=O)N2C[C@@H](Oc3cccnc3)C[C@H]2C(N)=O)c2ccccc21 was read as Pf Dd2 growth 6.3%.
For COc1cccc(NC(=O)Nc2cccc(-c3cn4cccnc4n3)c2)c1 the results were Pf Dd2 growth inactive.
Screening Cc1nnc(-c2cc(-c3cccc(O)c3)ccn2)n1CCc1ccccc1 returned Pf Dd2 growth inactive.
For CC(C)NC(=O)N[C@H]1C[C@@H](c2nc(-c3ccncc3)no2)N(C)C1 the results were Pf Dd2 growth -17.6%[44.1 µM].
`Cn1nc(-c2ccccc2F)c2cc(C(=O)Nc3cc(F)ccc3F)sc21` gave Pf Dd2 growth 25.1%.
C1CCC2(CC1)C(OCC1CC1)CN2C1CCNCC1 (stereo unspecified) was read as Pf Dd2 growth 3.98µM*.
For CCN1c2cc(C(=O)Nc3cccc(C)c3)ccc2C(=O)N2CCCCC21 (stereo unspecified) the results were Pf Dd2 growth inactive.
For Cc1cc(C)n(CCCN(C)C(=O)C2CC3(CCNCC3)CN2)n1 (stereo unspecified) the results were Pf Dd2 growth 0.7%.
c1csc(CN2CC[C@H](c3nc4ccccc4[nH]3)C2)c1 was read as Pf Dd2 growth inactive.
For COc1cccc(CN2CCc3nnc([C@@H]4C[C@@H](O)CN4C)n3CC2)c1 the results were Pf Dd2 growth -23.6%.
O=C(C1CCc2ncc(-c3ccsc3)n2C1)N1CCN(c2ccccn2)CC1 (stereo unspecified) was read as Pf Dd2 growth inactive.
For CCn1nccc1C(=O)N1CCCCCCNC(=O)[C@@H]2C[C@@H](c3nc(Cc4ccccc4)no3)C[C@@H]21 the results were Pf Dd2 growth -20.3%.
For CC(C)CCC(=O)N1CCC(N2C(=O)CCC2C(=O)NC(C)C)CC1 (stereo unspecified) the results were Pf Dd2 growth 3.6%.
Screening O=C(NCc1cc(-c2ccccn2)no1)[C@H]1CNC[C@@H](C(=O)N2CCOCC2)C1 returned Pf Dd2 growth 7.7%.
`CCC1=C(C(=O)OC)C(c2ccccc2F)N2C(CC(=O)N3CCCC3)=CSC2=N1` (stereo unspecified) gave Pf Dd2 growth -12.2%.
`COc1cc(OC)c(-c2c(-c3ccccc3)ncn2CCF)cc1OC` gave Pf Dd2 growth 10µM*.
Cn1ccnc1-c1ccc(N2CCCC(CO)(Cc3cccc(Cl)c3)C2)nn1 (stereo unspecified) was read as Pf Dd2 growth 5.01µM*.
For COc1ccc(CCNC(=O)CSC2=Nc3ccccc3C3=NC(CCC(=O)NCc4ccccc4)C(=O)N23)cc1OC (stereo unspecified) the results were Pf Dd2 growth -6.4%.
For Cc1cc(C)cc(NC(=O)Cn2c(-c3cccc(Cl)c3)nc(C)c(CCO)c2=O)c1 the results were Pf Dd2 growth 10µM*.
`CC(C)C[C@@H]1N[C@H](C(=O)NCC2CC2)Cc2cn(Cc3nccn3C)c3cccc1c23` gave Pf Dd2 growth -17.6%[44.1 µM].
COc1ccccc1C(O)c1nc(Nc2ccc(C(C)C)cc2)n[nH]1 (stereo unspecified) was read as Pf Dd2 growth inactive.
`O=C1NCCCCCCN(C(=O)c2cccnc2)[C@H]2CCC[C@@H]12` gave Pf Dd2 growth 2.4%.
Cc1cnc(CCNS(=O)(=O)c2cn(C)cn2)n1C1CC1 was read as Pf Dd2 growth 4.2%.
For COc1ccc(-c2cn3c(n2)sc2cc(C(=O)Nc4ccc(C)cc4C)ccc23)cc1 the results were Pf Dd2 growth -7.6%.
For Cc1cccc(N(C)C(=O)Cn2c(N3CCc4ccccc4C3)nc(C)cc2=O)c1 the results were Pf Dd2 growth -28.8%.
CC(C)CN(CC1CN(C(=O)Nc2cccc(Cl)c2)CCO1)C(=O)c1ccc(F)cc1 (stereo unspecified) was read as Pf Dd2 growth inactive.
Cc1ccccc1C(=O)N1CC(c2nnc(-c3ccncc3)o2)C2(CCOCC2)C1 (stereo unspecified) was read as Pf Dd2 growth 8.2%.
Screening O=C1COc2ccc(-c3cc(F)cc(F)c3)nc2CN1Cc1ccccc1F returned Pf Dd2 growth inactive.
COc1cc(C(=O)Nc2sc3c(c2C(N)=O)CCC(C)C3)cc(OC)c1OC (stereo unspecified) was read as Pf Dd2 growth 7.0%.
`COCC1CN(C(C)=O)CC12CCN(Cc1cccc(C(F)(F)F)c1)CC2` (stereo unspecified) gave Pf Dd2 growth -22.1%.
For Cc1ccc(NC(=O)Cn2c(=O)n(-c3ccccc3)c(=O)c3c2cc(C)n3C)cc1 the results were Pf Dd2 growth inactive.
`CC(O)c1cc2n(n1)CCN(C(=O)C1(c3ccc(Cl)cc3)CCC1)C2` (stereo unspecified) gave Pf Dd2 growth -10.1%.
Screening Cc1ocnc1C(=O)NC1CC(=O)N(CCc2ccc(F)cc2)C1 (stereo unspecified) returned Pf Dd2 growth -4.7%.
For COCCNC(=O)[C@@H]1C[C@H](Oc2ccccc2)CN1C(=O)c1n[nH]c(=O)c2ccccc12 the results were Pf Dd2 growth -5.8%.
For CCC(C)NC(=O)CCSc1nc(-c2ccc(OC)cc2)cc(C(F)(F)F)n1 (stereo unspecified) the results were Pf Dd2 growth 11.2µM*.
`Cc1ccc(NC(=O)N2CCC(c3cc(-c4cccc(C)c4)n[nH]3)CC2)cc1` gave Pf Dd2 growth -35.4%.
`O=C(O)c1cccc([S+](=O)([O-])N2CC(CNC(=O)c3ccccc3)C3(CN(c4ccccc4)C3)C2)c1` (stereo unspecified) gave Pf Dd2 growth inactive.
Cc1ccc2nc(Cl)c3cc(C(=O)NCCCN(C)Cc4ccccc4)sc3c2c1 was read as Pf Dd2 growth 7.94µM*.
O=C(COc1ccccc1)N(Cc1cccnc1)c1nc2ccc(Cl)cc2s1 was read as Pf Dd2 growth -20.8%.
